PubChem BioAssay AID1159580 (chemical genetic matrix, 2015)
Where “and” joins values, the source holds several entries; their conditions need not be identical. Equal entries are not always repeated. About 2,000 (36%) of roughly 5,500 compounds were called active. About 18% were inconclusive and are not listed. No stated cut-off is given here; in the data, active means normalized growth mostly below about 0.91 (no sharp cut-off); inconclusive means no clear call, values can overlap the other calls; inactive means mostly above about 0.92. This is one part of the list.

Assay: chemical genetic growth profiling, strain panel (AID 1159580);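 further: tested at 20 µM; growth read once vehicle control cultures reached saturation at 30 °C; 1 = growth at the plate median or of vehicle wells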
Conditions: S. cerevisiae deletion strains, growth OD

Measured: normalized growth

O=NN(CCCl)C(=O)NCCCl
0.928 (inactive) and 0.341 (active): locus YJL095W, strain BCK1, stronger effect = lower value
active: locus YBR231C, strain swc5, stronger effect = lower value 0.604 | locus YBR279W, strain paf1, stronger effect = lower value 0.929 | locus YCL011C, strain gbp2, stronger effect = lower value 0.902 | locus YCL016C, strain dcc1, stronger effect = lower value 0.847 | locus YCL061C, strain MRC1, stronger effect = lower value 0.916 | locus YDR159W, strain sac3, stronger effect = lower value 0.855 | locus YDR334W, strain swr1, stronger effect = lower value 0.876 | locus YDR392W, strain spt3, stronger effect = lower value 0.562 | locus YDR502C, strain sam2, stronger effect = lower value 0.881 | locus YEL003W, strain gim4, stronger effect = lower value 0.803 | locus YER015W, strain faa2, stronger effect = lower value 0.899 | locus YER016W, strain bim1, stronger effect = lower value 0.875 | locus YER155C, strain BEM2 (second series), stronger effect = lower value 0.583 | locus YFR010W, strain ubp6, stronger effect = lower value 0.836 | locus YGL078C, strain dbp3, stronger effect = lower value 0.912 | locus YGL240W, strain doc1, stronger effect = lower value 0.682 | locus YGR135W, strain pre9, stronger effect = lower value 0.846 | locus YHR013C, strain ard1, stronger effect = lower value 0.64 | locus YHR079C, strain IRE1, stronger effect = lower value 0.298 | locus YHR142W, strain chs7, stronger effect = lower value 0.87 | locus YIL125W, strain kgd1, stronger effect = lower value 0.926 | locus YJL129C, strain trk1, stronger effect = lower value 0.759 | locus YJL164C, strain tpk1, stronger effect = lower value 0.878 | locus YJR043C, strain POL32, stronger effect = lower value 0.74 | locus YJR066W, strain TOR1, stronger effect = lower value 0.389 | locus YKL009W, strain mrt4, stronger effect = lower value 0.851 | locus YKL160W, strain elf1, stronger effect = lower value 0.86 | locus YLR113W, strain HOG1, stronger effect = lower value 0.312 | locus YLR221C, strain rsa3, stronger effect = lower value 0.851 | locus YLR320W, strain mms22, stronger effect = lower value 0.589 | locus YLR357W, strain rsc2, stronger effect = lower value 0.813 | locus YLR418C, strain cdc73, stronger effect = lower value 0.601 | locus YML120C, strain ndi1, stronger effect = lower value 0.852 | locus YMR058W, strain fet3, stronger effect = lower value 0.878 | locus YNL071W, strain lat1, stronger effect = lower value 0.914 | locus YNL183C, strain NPR1, stronger effect = lower value 0.368 | locus YNL248C, strain rpa49, stronger effect = lower value 0.763 | locus YNL250W, strain rad50, stronger effect = lower value 0.852 | locus YNL298W, strain CLA4, stronger effect = lower value 0.888 | locus YNL322C, strain KRE1 (second series), stronger effect = lower value 0.764 | locus YOR001W, strain rrp6, stronger effect = lower value 0.751 | locus YOR083W, strain WHI5, stronger effect = lower value 0.844 | locus YOR106W, strain vam3, stronger effect = lower value 0.786 | locus YOR184W, strain ser1, stronger effect = lower value 0.783 | locus YOR231W, strain MKK1, stronger effect = lower value 0.295 | locus YOR270C, strain vph1, stronger effect = lower value 0.638 | locus YPL256C, strain CLN2, stronger effect = lower value 0.352 | strain wtn01, stronger effect = lower value 0.853
1.03 (inactive) and 0.315 (active): locus YHR030C, strain SLT2, stronger effect = lower value
inactive: locus YAL021C, strain ccr4, stronger effect = lower value 0.923 | locus YAL026C, strain drs2, stronger effect = lower value 0.955 | locus YAL030W, strain snc1, stronger effect = lower value 0.958 | locus YAL040C, strain CLN3, stronger effect = lower value 0.974 | locus YBL061C, strain skt5, stronger effect = lower value 0.942 | locus YBR009C, strain hhf1, stronger effect = lower value 0.912 | locus YBR021W, strain FUR4, stronger effect = lower value 0.954 | locus YBR023C, strain chs3, stronger effect = lower value 0.942 | locus YBR171W, strain sec66, stronger effect = lower value 0.92 | locus YBR229C, strain ROT2, stronger effect = lower value 0.986 | locus YCL029C, strain bik1, stronger effect = lower value 0.995 | locus YCL069W, strain vba3, stronger effect = lower value 0.962 | locus YCR088W, strain abp1, stronger effect = lower value 0.958 | locus YDL005C, strain med2, stronger effect = lower value 0.958 | locus YDL035C, strain GPR1, stronger effect = lower value 0.909 | locus YDL040C, strain nat1, stronger effect = lower value 0.959 | locus YDL074C, strain BRE1, stronger effect = lower value 0.93 | locus YDL101C, strain DUN1, stronger effect = lower value 0.964 | locus YDL134C, strain PPH21, stronger effect = lower value 0.979 | locus YDL185W, strain tfp1, stronger effect = lower value 0.98 | locus YDL192W, strain arf1, stronger effect = lower value 0.976 | locus YDR001C, strain nth1, stronger effect = lower value 0.96 | locus YDR069C, strain doa4, stronger effect = lower value 0.95 | locus YDR101C, strain arx1, stronger effect = lower value 0.994 | locus YDR137W, strain rgp1, stronger effect = lower value 0.943 | locus YDR150W, strain NUM1, stronger effect = lower value 1.01 and 0.989 | locus YDR162C, strain NBP2, stronger effect = lower value 0.988 | locus YDR195W, strain ref2 0.997 | locus YDR297W, strain sur2, stronger effect = lower value 0.965 | locus YDR318W, strain mcm21, stronger effect = lower value 0.966 | locus YDR335W, strain msn5, stronger effect = lower value 0.96 | locus YDR388W, stronger effect = lower value 0.983 | locus YEL037C, strain rad23, stronger effect = lower value 0.94 | locus YEL061C, strain CIN8 (second series), stronger effect = lower value 0.952 | locus YEL061C, strain CIN8, stronger effect = lower value 1.04 | locus YER002W, strain NOP16, stronger effect = lower value 1.02 | locus YER110C, stronger effect = lower value 0.986 | locus YER111C, strain swi4, stronger effect = lower value 0.958 | locus YER155C, strain BEM2, stronger effect = lower value 1 | locus YER167W, strain BCK2, stronger effect = lower value 1.02 | locus YGL086W, strain mad1, stronger effect = lower value 0.956 | locus YGL167C, strain pmr1, stronger effect = lower value 0.959 | locus YGL173C, strain kem1, stronger effect = lower value 0.922 | locus YGL227W, strain vid30, stronger effect = lower value 0.925 | locus YGL248W, strain PDE1, stronger effect = lower value 0.943 | locus YGL253W, strain hxk2, stronger effect = lower value 0.985 | locus YGR078C, strain PAC10, stronger effect = lower value 0.991 | locus YGR229C, strain SMI1, stronger effect = lower value 0.823 | locus YGR252W, strain gcn5, stronger effect = lower value 0.777 | locus YHR027C, strain rpn1, stronger effect = lower value 0.948 | locus YHR079C, strain IRE1 (second series), stronger effect = lower value 0.988 | locus YHR094C, strain hxt1, stronger effect = lower value 0.994 | locus YHR129C, strain ARP1, stronger effect = lower value 0.991 | locus YHR200W, strain rpn10, stronger effect = lower value 0.958 | locus YIL066C, strain RNR3, stronger effect = lower value 0.994 | locus YIL073C, strain SPO22, stronger effect = lower value 0.928 | locus YIR030C, strain dcg1, stronger effect = lower value 0.991 | locus YJL092W, strain hpr5, stronger effect = lower value 0.922 | locus YJL095W, strain BCK1 (second series), stronger effect = lower value 0.963 | locus YJL115W, strain asf1, stronger effect = lower value 0.923 | locus YJL134W, strain LCB3, stronger effect = lower value 0.997 | locus YJL154C, strain vps35, stronger effect = lower value 0.975 | locus YJL166W, strain qcr8, stronger effect = lower value 0.923 | locus YJL168C, strain set2, stronger effect = lower value 1 | locus YJL187C, strain SWE1 (second series), stronger effect = lower value 1 | locus YJL187C, strain SWE1, stronger effect = lower value 0.944 | locus YJR075W, strain HOC1, stronger effect = lower value 0.995 | locus YKL068W, stronger effect = lower value 0.997 | locus YKL085W, strain MDH1 (second series), stronger effect = lower value 0.994 | locus YKL085W, strain MDH1, stronger effect = lower value 0.994 | locus YKL190W, strain CNB1, stronger effect = lower value 1.03 | locus YKR001C, strain vps1, stronger effect = lower value 0.904 | locus YKR026C, strain gcn3, stronger effect = lower value 0.983 | locus YKR091W, strain srl3, stronger effect = lower value 0.975 | locus YLL001W, strain dnm1, stronger effect = lower value 0.963 | locus YLL026W, stronger effect = lower value 0.973 | locus YLL041C, strain sdh2, stronger effect = lower value 0.957 | locus YLR027C, strain aat2, stronger effect = lower value 0.934 | locus YLR039C, strain RIC1, stronger effect = lower value 1.08 | locus YLR058C, strain SHM2, stronger effect = lower value 0.984 | locus YLR102C, strain apc9, stronger effect = lower value 0.99 | locus YLR258W, strain gsy2, stronger effect = lower value 0.965 | locus YLR262C, strain YPT6 (second series), stronger effect = lower value 0.939 | locus YLR262C, strain YPT6, stronger effect = lower value 0.988 | locus YLR268W, strain sec22, stronger effect = lower value 0.957 | locus YLR330W, strain CHS5, stronger effect = lower value 0.989 | locus YLR342W, strain FKS1 (second series), stronger effect = lower value 0.967 | locus YLR342W, strain FKS1, stronger effect = lower value 0.958 | locus YLR370C, strain arc18, stronger effect = lower value 0.972 | locus YLR371W, strain rom2, stronger effect = lower value 0.972 | locus YLR384C, strain iki3, stronger effect = lower value 0.96 | locus YML016C, strain PPZ1, stronger effect = lower value 0.989 | locus YML032C, strain rad52, stronger effect = lower value 0.915 | locus YML124C, strain tub3, stronger effect = lower value 0.997 | locus YMR078C, strain ctf18, stronger effect = lower value 0.98 | locus YMR125W, strain sto1, stronger effect = lower value 0.961 | locus YMR129W, stronger effect = lower value 0.967 | locus YMR205C, strain PFK2, stronger effect = lower value 0.878 | locus YMR223W, strain ubp8, stronger effect = lower value 0.918 | locus YMR231W, strain pep5, stronger effect = lower value 0.973 | locus YMR263W, strain SAP30, stronger effect = lower value 0.948 and 0.997 | locus YMR307W, strain GAS1, stronger effect = lower value 0.781 and 0.985 | locus YNL067W, strain RPL9B, stronger effect = lower value 0.947 | locus YNL175C, strain NOP13, stronger effect = lower value 0.984 | locus YNL197C, strain WHI3, stronger effect = lower value 1.01 | locus YNL209W, strain ssb2, stronger effect = lower value 0.965 | locus YNL224C, strain SQS1, stronger effect = lower value 1 | locus YNL233W, strain BNI4, stronger effect = lower value 0.959 | locus YNL271C, strain bni1, stronger effect = lower value 0.947 | locus YNL307C, strain MCK1, stronger effect = lower value 0.96 | locus YNL322C, strain KRE1, stronger effect = lower value 1 | locus YNR049C, strain mso1, stronger effect = lower value 0.964 | locus YNR052C, strain pop2, stronger effect = lower value 0.994 | locus YOL006C, strain TOP1, stronger effect = lower value 0.789 | locus YOL012C, strain htz1 0.791 | locus YOL147C, strain pex11, stronger effect = lower value 0.981 | locus YOR061W, strain CKA2, stronger effect = lower value 0.996 | locus YOR069W, strain VPS5, stronger effect = lower value 0.996 | locus YOR070C, strain gyp1, stronger effect = lower value 0.968 | locus YOR080W, strain dia2, stronger effect = lower value 0.924 | locus YOR083W, strain WHI5 (second series), stronger effect = lower value 1.01 | locus YOR136W, strain idh2, stronger effect = lower value 0.967 | locus YOR144C, strain elg1, stronger effect = lower value 0.984 | locus YOR265W, strain rbl2, stronger effect = lower value 0.957 | locus YOR290C, strain snf2, stronger effect = lower value 0.872 | locus YOR316C, strain cot1, stronger effect = lower value 0.989 | locus YPL051W, strain arl3, stronger effect = lower value 0.942 | locus YPL055C, strain LGE1, stronger effect = lower value 0.777 | locus YPL078C, strain atp4, stronger effect = lower value 0.918 | locus YPL106C, strain sse1, stronger effect = lower value 1.05 | locus YPL240C, strain hsp82, stronger effect = lower value 0.976 | locus YPR119W, strain clb2, stronger effect = lower value 0.992 | locus YPR141C, strain kar3, stronger effect = lower value 0.991 | locus YPR163C, strain tif3, stronger effect = lower value 0.984 | locus YPR167C, strain met16, stronger effect = lower value 0.991
